Results taken from PubChem BioAssay (Tox21).
Values joined by “and” are separate entries in the source; they are usually repeats but may differ in a detail not shown here. Identical values can stand only once. Records with an inconclusive call do not appear. A call without a number means that no potency is given here. Active and inactive are the calls of the source. Calls come from the whole dose curve; as a rule, active = well fitted cell-killing curve with a large enough effect in the repeat runs; inconclusive = weak or mixed curves; inactive = no such curve, though single readings can be large or run the other way.

Assay: qHTS assay to identify small molecule antagonists of the androgen receptor (AR) signaling pathway - cell viability counter screen (AID 743033; note: nearly all actives have a fitted effect of over 45% in size)
Conditions: AR-bla HEK293 viability, CellTiter-Glo luminescence, 16 h; series mostly up to 58.5 µM
Excerpt: National Center for Advancing Translational Sciences [NCATS]
NIH Chemical Genomics Center [NCGC]
U.S. Environmental Protection Agency [EPA]
National Institutes of Environmental Health Sciences [NIEHS]
National Toxicology Program [NTP]
U.S. Food and Drug Administration [FDA]
Androgen receptor (AR), a nuclear hormone receptor, plays a critical role in AR-dependent prostate cancer and other androgen related diseases. Endocrine disrupting chemicals (EDCs) and their interactions with steroid hormone receptors like AR may cause disruption of normal endocrine function as well as interfere with metabolic homeostasis, reproduction, developmental and behavioral functions. To identify the compounds that inhibit AR signaling, GeneBLAzer AR-UAS-bla-GripTite cell line (Invitrogen, Carlsbad, CA, USA) containing a beta-lactamase reporter gene under control of an Upstream Activator Sequence (UAS) stably integrated into HEK293 cells was used to screen the Tox21 10K compound library. The cytotoxicity of the Tox21 compound library against the AR-bla cell line was tested in parallel by measuring the cell viability using CellTiter-Glo assay in the same wells.
Tox21 Assay Protocol Summary:
AR-bla cells were dispensed at 2,000 cells/5 uL of assay medium per well into black wall/clear-bottom 1536-well plates using a Multidrop Combi (ThermoFisher Scientific, Waltham, MA) dispenser. After the assay plates were incubated at a 37C and 5% CO2 for 4 hr, 23 nL of compounds dissolved in DMSO, positive controls or DMSO only was transferred to the assay plate by a Pintool station (Kalypsys, San Diego, CA), followed by addition of 1 uL of agonist (R1881) in culture medium using a Bioraptr Flying Reagent Dispenser (FRD) workstation (Beckman Coulter, Indianapolis, IN, USA). The plates were incubated at a 37C and 5% CO2 for 16 h. After 1 uL of LiveBLAzerTM B/G FRET substrate was added using a Bioraptr FRD, the plates were incubated at room temperature for 2 h and fluorescence intensity was measured by an Envision plate reader (PerkinElmer, Shelton, CT). For cell viability readout that measures cytotoxicity, 4 ul/well of CellTiter-Glo reagent was added into the assay plates using a Bioraptr FRD. After 30 min incubation at room temperature, the luminescence intensity in the plates was measured using a ViewLux (PerkinElmer) plate reader.
Potency is the fitted concentration of half-maximal effect.

Row | SMILES | Potency
1 | CCCCCCC(C)OC(=O)COc1nc(F)c(Cl)c(N)c1Cl (stereo not given) | inactive
2 | CC(C)c1cccc(C(C)C)c1N1C(=O)c2ccc(O)cc2C1=O | 38.9 µM (active)
3 | O=C1OC(OC(=O)c2cccnc2Nc2cccc(C(F)(F)F)c2)c2ccccc21 (stereo not given) | inactive
4 | CCN(CC)CCSC(=O)C(c1ccccc1)c1ccccc1 | inactive
5 | CCc1cccc(C)c1 | inactive
6 | CCCCCCCCCCCCOC(=O)c1cc(O)c(O)c(O)c1 | 54.9 µM (active)
7 | O=C(O)CCCCCCC(=O)O | inactive
8 | C/C=C/C(=O)Oc1c(CCCCCC(C)C)cc([N+](=O)[O-])cc1[N+](=O)[O-] | 7.76 µM (active)
9 | CCCSS/C(CCO)=C(\C)N(C=O)Cc1cnc(C)nc1N | inactive
10 | Cn1cnc2ncnc(N)c21 | inactive
11 | Cc1cc(Nc2ccc(O)cc2)ccc1N | inactive
12 | CC(=O)OC(OC(C)=O)c1ccc([N+](=O)[O-])o1 | 22.3 µM (active)
13 | O=C1C=CC(=O)N1c1ccccc1 | 12.3 µM (active)
14 | C=CC(=O)OCCOCC(CC)(COCCOC(=O)C=C)COCCOC(=O)C=C | 22.8 µM (active)
15 | CN1[C@@H]2CC[C@@H]1CC(OC(=O)C(CO)c1ccccc1)C2 (stereo not given in full) | inactive
16 | C=C(C)C(=O)OCCC[Si](Cl)(Cl)Cl | inactive
17 | [O]=[Zr] | inactive
18 | COC(=O)CC(C)CCC=C(C)C (stereo not given) | inactive
19 | CCOC(=O)COc1ccc(C)cc1 | inactive
20 | CCC(C)(C)c1cc(O)c(C(C)(C)CC)cc1O | inactive

Row | SMILES | Potency
21 | O=C(O)CCn1c2c(c3ccccc31)C[C@H](NS(=O)(=O)c1ccc(F)cc1)CC2 | inactive
22 | NCCCC(O)(P(=O)(O)O)P(=O)(O)O | inactive
23 | CC(O)C#CC(C)O (stereo not given) | 48.5 µM (active)
24 | CSc1ccc2c(c1)N(CCC1CCCCN1C)c1ccccc1S2 (stereo not given) | 23.9 µM (active) and 21.8 µM (active)
25 | CCCCCCCCCCCCCCNCCO | inactive
26 | Oc1c(Br)cc(Br)c2cccnc12 | inactive
27 | C[C@H]1O[C@@H](O[C@H]2[C@@H](O)C[C@H](O[C@H]3[C@@H](O)C[C@H](O[C@H]4CC[C@@]5(C)[C@H](CC[C@@H]6[C@@H]5C[C@@H](O)[C@]5(C)[C@@H](C7=CC(=O)OC7)CC[C@]65O)C4)O[C@@H]3C)O[C@@H]2C)C[C@H](O)[C@@H]1O | 84.9 nM (active) and 15.5 nM (active) and 30.6 nM (active)
28 | Clc1ccc(C(Cn2ccnc2)OCc2ccsc2Cl)c(Cl)c1 (stereo not given) | 26.8 µM (active)
29 | CCCCCCCCCCCCCCCC | inactive
30 | CC(C)(c1cc(Br)c(O)c(Br)c1)c1cc(Br)c(O)c(Br)c1 | 54.8 µM (active)
31 | C1CC(COCC2CO2)CCC1COCC1CO1 (stereo not given) | inactive
32 | Clc1ccc(C(c2ccccc2Cl)C(Cl)Cl)cc1 (stereo not given) | inactive
33 | CCOC(=O)C1=C(C)NC(C)=C(C(=O)OCC)C1c1ccccc1/C=C/C(=O)OC(C)(C)C | inactive
34 | O=C(Nc1ccc(Cl)cc1)Nc1ccc(Cl)c(C(F)(F)F)c1 | 6.01 µM (active)
35 | CCN=C1C=CC(=C(c2ccc(N(CC)CC)cc2)c2ccc(N(CC)CC)cc2)c2ccccc21 | 0.0434 µM (active)
36 | O=C1c2c(O)ccc([N+](=O)[O-])c2C(=O)c2c([N+](=O)[O-])ccc(O)c21 | 6.85 µM (active)
37 | CCCCCCCCCCCCCOP(=O)(O)O | inactive
38 | Cc1occc1SSc1ccoc1C | inactive
39 | C/C=C/C=N/NC(=O)c1ccncc1 | inactive
40 | COc1cc(C(=O)NS(=O)(=O)c2ccccc2C)ccc1Cc1cn(C)c2ccc(NC(=O)OC3CCCC3)cc12 | inactive
